# Experimental data: the supplement of paper PMC3334620
# The full ranking holds about 33,000 sequences; the median of “E-score (-0.5 to 0.5)” is about -0.016, and the highest 2% start at about 0.32. Only a selection was taken, and the highest values are over-represented in it overall.
# Molecular target: T1, Stp1 (UniProt B3LFK1)
# T1 sequence: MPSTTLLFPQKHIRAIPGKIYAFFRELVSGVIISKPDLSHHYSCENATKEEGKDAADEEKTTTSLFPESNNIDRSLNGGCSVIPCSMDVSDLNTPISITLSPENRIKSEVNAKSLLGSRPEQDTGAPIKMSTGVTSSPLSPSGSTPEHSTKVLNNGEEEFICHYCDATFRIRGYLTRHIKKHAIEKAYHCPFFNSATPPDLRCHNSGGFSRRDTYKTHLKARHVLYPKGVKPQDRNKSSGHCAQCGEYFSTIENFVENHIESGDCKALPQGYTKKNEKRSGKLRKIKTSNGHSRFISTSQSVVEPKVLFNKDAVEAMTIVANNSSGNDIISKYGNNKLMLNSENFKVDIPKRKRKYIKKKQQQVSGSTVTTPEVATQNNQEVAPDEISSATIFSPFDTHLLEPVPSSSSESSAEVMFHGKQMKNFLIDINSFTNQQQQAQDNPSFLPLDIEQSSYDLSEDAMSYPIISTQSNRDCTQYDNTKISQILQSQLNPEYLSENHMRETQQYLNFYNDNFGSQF
# Experiment: PBM E-score (8-mer binding enrichment) (E-score (-0.5 to 0.5)); higher = stronger / more preferred TF binding
# Conditions: protein concentration: 200 nM; construct: GST-full length
# Experimental: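 Universal 'all 10-mer' protein binding microarrays (Agilent AMADID 015681) probed with GST-tagged S. cerevisiae TFs (full-length or DBD) made by in vitro transcription/translation (PURExpress), about 100-200 nM. Bound TF was detected with fluorescent anti-GST. Each ungapped 8-mer (which stands for itself and its reverse complement) is scored by the PBM enrichment score (E-score), a modified Wilcoxon-Mann-Whitney statistic from -0.5 to +0.5, computed with the Universal PBM Analysis Suite. Scale: above 0.35 generally sequence-specific binding.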
row,Sequence,PBM E-score
1,AGCGCCCC,0.0659
2,ACCGTAAC,0.0376
3,GTTTATTA,0.0702
4,AGGCGAAC,0.145
5,CCCTATTC,-0.0984
6,CCGAGCCC,-0.29
7,CGGCATGC,0.338
8,ACGCGGCG,0.488
9,CGAGAAAG,-0.0578
10,CCTTACAG,0.0881
11,GAGGCGTA,0.278
12,ACCTTTCT,-0.0776
13,GAAAAGGC,0.145
14,CATGGTCA,0.103
15,AGTACTTG,0.142
16,GAACAGGC,-0.0513
17,CAACCACG,0.0433
18,TACTGTGA,-0.14
19,GAGCGGCC,0.156
20,CGGCGCAA,0.422
21,ATGCGCCC,0.158
22,CAGGCGCC,0.286
23,CAAGACGG,-0.0357
24,ATAGGCGA,-0.0945
25,AAGGCACG,0.397
26,GCGGCAAC,0.384

row,Sequence,PBM E-score
1,CAAGCGGC,0.466
2,ATGGCAGC,0.00395
3,AGAGTGTC,0.0784
4,ACTCTCCC,-0.159
5,AACGGCCG,0.333
6,ATTGTGCG,0.161
7,AGGCCGTC,-0.0198
8,CCAACATC,-0.127
9,AGTTGATG,-0.0271
10,GGGCATAA,0.0801
11,AATGGCGC,0.253
12,ATCCGGAT,-0.0475
13,GTTCAAAC,0.323
14,GCCACGCC,0.267
15,AGCGCCTA,0.182
16,CGGCACAC,0.381
17,CTGCGGCA,0.422
18,AAGCCGAG,-0.0198
19,ACGACGCA,0.0151
20,CCGCGGCG,0.435
21,CCGGCAGG,-0.17
22,ACCAGGCT,-0.326
23,GCAGGCAC,0.0604
24,ACGCCTCC,-0.102
25,AGCCCACT,-0.203
26,CGGCACTC,0.365

row,Sequence,PBM E-score
1,ACCGTCTA,-0.0765
2,CTCGGCTA,0.0804
3,GATTTGCC,0.219
4,AAGCCGCT,0.265
5,AGTTGGGG,-0.209
6,ACTACGGC,0.359
7,GGCACGGA,0.376
8,CCCTAGGA,-0.314
9,GGCACGCA,0.288
10,AGGGCACC,0.0197
11,AATAACTG,0.0806
12,CAAGGCAC,0.356
13,TGATTCCA,-0.0134
14,CTGGGAAC,0.0375
15,ACCCGCGC,0.232
16,TGGTGAAA,0.0915
17,GCCGTGGA,0.402
18,AGCACGGG,0.14
19,GCGGCCGA,0.139
20,CGGCGCCG,0.484
21,ATGCCGCG,0.475
22,AGTGGGTG,-0.0322
23,CTCACCCC,0.0927
24,TCACGGCA,0.401
25,CCCGCACC,-0.149
26,CGCATTAA,0.144

row,Sequence,PBM E-score
1,GACTAGCC,-0.194
2,AGGGCGTG,-0.0356
3,AACGCCGC,0.47
4,AGGGCATA,0.128
5,AGGCCAAT,-0.152
6,GGTGGCAC,0.147
7,CGCCGCGA,0.379
8,CAAAGCCA,0.0366
9,AAGCTGTG,-0.106
10,CCCGGGCC,-0.151
11,ACAACAAT,0.0375
12,ACCTTTAC,0.0425
13,GCTTGCCA,-0.0643
14,ATCTAAAG,-0.0363
15,CCGGTAGG,0.0318
16,ATATATAT,0.303
17,CAAGGCGA,0.194
18,GTCGTCAC,-0.0794
19,CGGCACAA,0.405
20,CAGAGCTA,-0.171
21,ACGGCCCA,0.333
22,CAAGCCGC,0.299
23,CCGGCAAG,-0.0231
24,AAAGGCAG,0.172
25,CCTAGCCA,-0.0258
26,GCAACCTA,0.081

row,Sequence,PBM E-score
1,GAGACGTA,-0.074
2,GTCTACAA,-0.0248
3,AGGCACGA,0.267
4,TGGCGCAA,0.298
5,CAGAGGTA,0.062
6,CGAGAAGC,-0.112
7,CGGCGACG,0.349
8,CGGGTGGA,-0.162
9,ATCAATGG,-0.0372
10,CACGATAC,-0.0326
11,ATTTCGCA,0.111
12,GCGTTGAA,0.138
13,CGGCGTGC,0.316
14,GTGCCCAC,-0.00488
15,AACGGCGG,0.378
16,AACCATTA,0.123
17,GACGCTCA,-0.136
18,AGGGGACA,-0.145
19,ACGAGGCA,0.37
20,GAAACGAC,0.0801
21,GCGAGGCA,0.439
22,ATTGCTAA,0.0687
23,TCGGCAAA,0.0291
24,GATGCGGC,0.47
25,ACAGGTAG,-0.126
26,ATGTTACA,0.182

row,Sequence,PBM E-score
1,AGGCGGTA,-0.0932
2,GACACTCC,0.0152
3,CAACCAGG,-0.196
4,CCGCCGTA,0.42
5,TGAGCGAA,0.0336
6,GAGAGGCA,0.208
7,AGAAAGGC,0.206
8,AGAGGCAC,0.366
9,AGGACCAT,-0.113
10,ATGGCGGG,-0.132
11,CCCGCCGC,0.332
12,GACCGTAC,-0.0763
13,AGTCGATG,-0.194
14,GCGGCGCC,0.484
15,ACCTGATG,-0.102
16,AACGCCGG,0.0903
17,ACCTCGTA,-0.0684
18,CCCGTGAG,-0.0263
19,AACACTTA,0.0357
20,ACCGCAAC,-0.0924
21,CAAGACCC,-0.272
22,CAGTAACG,0.0111
23,ACGCACGC,0.265
24,GTCAAATA,0.0762
25,GCGCGGAC,0.256
26,CAAGTGAA,0.00842

row,Sequence,PBM E-score
1,GAGACGGA,0.065
2,AAGGCCGT,0.358
3,AGGACGGG,-0.271
4,AAGACGGT,-0.169
5,AATAGACC,-0.159
6,ACTCTGAG,-0.046
7,GGCGCTAA,0.37
8,CTGCTTAC,-0.0697
9,TAATTTCA,0.242
10,ATGGCGCG,0.196
11,ACGGGTGC,0.105
12,CGCGCGCG,0.405
13,GGCGGCTA,0.207
14,GAGGCGCA,0.338
15,CGGCGATA,0.395
16,ATCTGCAA,-0.145
17,CTCGCGGC,0.334
18,ACACGGAG,0.295
19,CTGGATAA,0.0621
20,ACGCGGCT,0.446
